Hits are enriched below; roughly 2.1% of the tested compounds scored in any of these assays.
aSyn yeast inh = rescues yeast growth from alpha-synuclein toxicity | Yeast expressing alpha-synuclein, growth rescue, BacTiter-Glo, 24 h | Potency, µM (titrated, usually from 46.1 µM), without a hit: at the highest dose growth rescue (activation), usual class: activators | actives 0.14% (n = 370,000); also: % of control where 0% means no effect; nearly all actives have a fitted effect of over 65% in size
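Rescue of yeast growth: cells expressing toxic alpha-synuclein, induced in galactose at OD600 0.02, incubated with compound 24 h at 30 C. ATP luminescence quantified growth; inhibitors of toxicity appear as activators.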
FUS suppressor = FUS proteinopathy suppression in yeast; S. cerevisiae FUS-expressing, growth rescue, OD600, 24 h; Potency, µM (highest dose often 76.6 µM), most hits filed as activators; actives 0.24% (n = 390,000); AID 1347120;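 also: plate controls were DMSO vehicle for no effect and reference control for full effect; nearly all actives have a fitted effect of over 55% in size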
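Toxicity suppression screen in FUS-yeast. Cells induced with 2% galactose, starting OD 0.005, treated 24hr at 30C with compounds at multiple final concentrations; growth by OD600.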
Abeta rescue = restores growth of yeast expressing A-beta42 peptide; yeast expressing A-beta42, growth rescue, OD600, 48 h; response scale: 0% DMSO, 100% iron-clioquinol control; Potency, µM (doses to about 46.1 µM), most hits filed as activators; actives 0.063% (n = 410,000); AID 1347071; also: nearly all actives have a fitted effect of over 55% in size
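Growth rescue measured by 600 nm absorbance after 48 h yeast culture at 30 C with compound. Values normalized between DMSO and an equimolar ferric chloride plus clioquinol control.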
TDP43 rescue = rescues yeast growth from TDP-43 toxicity; actives 1.8% (n = 410,000); TDP-43 expressing yeast growth rescue, BacTiter-Glo, 24 h; Potency, µM (top dose mostly 46.1 µM), without a hit: at the top dose growth rescue (activation), usual class: activators; also: % of control where 0% means no effect; nearly all actives have a fitted effect of over 50% in size
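Galactose-induced TDP-43 yeast, OD600=0.02, compound pinned; 24 hr, 30 deg C; BacTiter-Glo luminescence for growth. Inhibitors of TDP-43 toxicity read as activators.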
* = called active by the depositor; i = inactive; u = inconclusive; x = not tested or not shown; [ ] = another dose, or the depositor's remark. Calls follow the shape of the dose curve; as a rule, active = well fitted curve in the direction sought with a large enough effect; inconclusive = small, poorly fitted or top-dose-only effect, or another doubt; inactive = no such curve, though single readings can be large; an effect the other way counts as inactive or inconclusive. Potency is read from the fitted curve at half-maximal effect.

SMILES	aSyn yeast inh	FUS suppressor	Abeta rescue	TDP43 rescue
O=C(OC12CCCN(C1)/C(=C/c1ccccc1)C2)c1cccc(F)c1 (stereo unspecified)	x	i	x	x
CCOc1ccc(-c2nc3c(C#N)c[nH]n3c2NC2CCCC2)cc1	x	i	i	22%[9.22 µM]
COc1ccc(-c2nc3cnccn3c2Nc2ccc3c(c2)OCO3)cc1	6%	28µM*	i	24%
CCn1nc(C(=O)Nc2nc(-c3ccccn3)cs2)c2ccccc2c1=O	-16%	i	i	u
Cc1ccccc1NC(=O)CCCSc1nc2ccccc2s1	6%	x	i	13µM*
COc1ccc(NC(=O)C(C2CC2)n2c(=O)c(-c3cc4ccccc4[nH]3)nc3ccccc32)cc1 (stereo unspecified)	14µM*	u	i	15%
COc1ccc(N(C(=O)c2snc(C(N)=O)c2N)C(C(=O)NC2CCCC2)c2ccc3ncccc3c2)cc1 (stereo unspecified)	-5%	28µM*	i	-20%
C[C@H](NC(=O)OCc1ccccc1)P(=O)(O)O	x	i	x	x
Cc1ccc(Cl)cc1Nc1nc(-c2cccnc2)cs1	3%	i	i	13µM*
Cc1cc(C(=O)CSc2nnnn2C)c(C)n1C1CC1	6%	i	i	5%
COCCCNc1ccn2nc(-c3ccc(Cl)cc3)cc2n1	-14%	i	i	11µM*
CC1CCc2nc(NC(=O)C3CC3)sc2C1 (stereo unspecified)	-9%	i	i	14%
O=C(C1CCCC1)N1CCC(CO)(Cc2ccccc2Cl)CC1	14%	i	u	20µM*
O=S(=O)(c1ccc(F)cc1)N1CCN(c2nc(-c3ccccc3)nc3ccccc23)CC1	1%	x	x	x
CC(=O)N1CCc2c(sc3c2c(=O)n(CCc2ccccc2)c(=O)n3Cc2cccc(C)c2)C1	x	i	i	22µM*
O=C(c1ccc(F)cc1)N1CCN(S(=O)(=O)c2ccc3c(c2)OCCO3)CC1	-1%	i	i	9%
Clc1nc(NCC2CCCO2)c2[nH]cnc2n1 (stereo unspecified)	10%	x	x	x
COc1ccc(N2CCN(C(=O)COc3cccc4ccccc34)CC2)cc1	15%	x	i	13µM*
O=C1c2nccnc2C(=O)N1Cc1ccccc1	13µM*	x	i	-10%
CC(=O)c1cccc(NC(=O)CN2C(=O)CC(c3ccc(C)cc3C)=Nc3ccccc32)c1	x	i	i	2%
O=C(c1ccccc1)N1CCN(c2ncccn2)CC1	10%	i	i	0%
COc1ccc(/C=N\NC(=S)SCN2C(=O)C3CCC(C)(C2=O)C3(C)C)cc1 (stereo unspecified)	u	i	i	u
Cc1ccc(NC(=S)NNC(=O)CSc2nnc(-c3ccc(C)cc3)n2C2CCCCC2)cc1	x	i	x	x
CCOC(=O)[C@@]12CCCC3=C1N(CCC3)C(=O)[C@H]2CC(=O)NCc1ccc(C)o1	x	i	x	x
Cc1nc(NC(C)c2ccccc2)c2c3c(sc2n1)CCC3 (stereo unspecified)	-10%	i	i	14µM*
SMILES	aSyn yeast inh	FUS suppressor	Abeta rescue	TDP43 rescue
CC(=C1SC(=S)NC1=O)c1ccccc1	-12%	x	i	13µM*
COc1cccc(C(=O)N2c3ccccc3Sc3ccccc32)c1	24%	i	i	22µM*
COc1cc2ncc(S(=O)(=O)c3ccccc3)c(N3CCCC(C)C3)c2cc1OC (stereo unspecified)	-1%	u	i	28µM*
Cc1nn(-c2ccccc2)c2sc(-c3n[nH]c(=S)o3)cc12	-43%	7.1µM*	i	u
Nc1ccc(Sc2ccc([N+](=O)[O-])cc2)cc1	20µM*	i	i	u
COc1ccccc1Cc1c(-c2ccc(F)cc2)nc2c(C)cc(Br)cn12	23%	i	i	u
COc1cc(C#Cc2c(-c3cncn3C)n(C)c3ccc(-c4ccc5cc[nH]c5c4)cc23)cc(OC)c1	0%	u	i	20µM*
COC(=O)C[C@H]1CC[C@@H]2[C@@H](COc3ccc(NS(=O)(=O)c4ccccc4Cl)cc3C(=O)N2C)O1	x	i	x	x
COc1ccc(-c2csc(Nc3ccccc3)n2)cc1	-27%	i	u	10µM*
Cc1cccc(NC(=S)N2CCC(c3nc4ccccc4o3)CC2)c1	-4%	u	16µM*	-2%[0.397 µM]
CCOc1ccc(C2C=C(c3ccc(C)cc3)Nc3nnnn32)cc1 (stereo unspecified)	-32%	u	i	22µM*
O=C1CCC[C@H]2Cc3nc4cc5c(cc4cc3C[C@]23CCCN13)OCO5	x	i	x	x
C=CCn1c(SCC(=O)NCc2ccco2)nnc1-c1cccc(N(C)C)c1	-2%	x	x	x
O=C(CCCOc1ccc(Cl)cc1Cl)N/N=C/c1ccccc1O	22µM*	x	u	u
COC(=O)c1sccc1NC(=O)c1ccccc1[N+](=O)[O-]	1%	x	i	u
O=S1(=O)c2c(NCc3ccco3)cccc2Oc2ccccc2CN1Cc1cn(Cc2cccc(F)c2)nn1	x	i	x	x
CC[n+]1c(/C=C/C=C2/N(C)c3ccccc3C2(C)C)sc2ccccc21	-82%	x	x	x
COc1ccc(OC)c(C(=O)c2c(N)c(-c3nc(-c4ccc(C)c(C)c4)cs3)c3ccccn23)c1	x	i	i	17%
CCOc1cccc(C2C=C(c3ccc4c(c3)OCO4)NC(c3ccc(Cl)cc3)N2)c1O (stereo unspecified)	2%	x	x	x
Cc1cc(C)nc(SCC(=O)Nc2ccc(Br)cn2)n1	-1%	i	i	8%
CC(CC(=O)c1cccs1)CC(=O)c1cccs1	-11%	i	i	3%
O=C(C1COc2ccccc2O1)N1CCN(c2nc3c(F)cccc3s2)CC1 (stereo unspecified)	x	i	13µM*	10µM*
Cc1ccc(F)cc1C(=O)N1CCCC(c2cc(C(=O)Nc3ccccc3Cl)no2)C1 (stereo unspecified)	26%	u	i	35µM*
Cc1nc(NCc2ccc3c(c2)OCO3)c2oc3ccccc3c2n1	-14%	i	i	4%
COc1cc(NS(=O)(=O)c2ccc(C)cc2)c2ncccc2c1	u	i	i	11µM*
SMILES	aSyn yeast inh	FUS suppressor	Abeta rescue	TDP43 rescue
COc1cccc(CNC(=O)c2cc3c(=O)n(Cc4cccnc4)ccc3nc2C)c1	x	i	i	-3%
COc1ccc(CNC(=O)CCNS(=O)(=O)c2ccc3[nH]c(=O)oc3c2)cc1	x	i	x	x
Cc1ccc2nc(-c3ccc(NC(=O)CSc4nnc(-c5cc(C)[nH]n5)n4N)cc3)sc2c1	x	i	x	x
COc1cccc([C@@H]2CC=C(C(=O)O)[C@H](c3ccc(Br)cc3)N2S(=O)(=O)c2ccc(C)cc2)c1	-1%	i	i	35µM*
CC1CCC2(CCC(=O)N2CCCOC(=O)c2ccccc2)CC1 (stereo unspecified)	x	i	x	x
N#Cc1cccc2c1-c1ccccc1/C2=N/NC(N)=S	-8%	i	i	11µM*
CN=c1sc(C(=O)Nc2ccccc2)c(C)n1C	4%	i	i	-1%
